Screens (PubChem)
TDP1 cell noCPT: qHTS for Inhibitors of human tyrosyl-DNA phosphodiesterase 1 (TDP1): qHTS in cells in absence of CPT | DT40 Tdp1-/- hTDP1 cells, no CPT, ATP luminescence, 48 h | Potency, µM (titrated, usually from 46.2 µM), inactives show at the highest dose activity change, negative = growth inhibition, actives largely listed as inhibitors | 420,000 tested, 15% active | AID 686978, 2013; note: % is set by controls: 0 for no effect and ±100 for the full control effect; nearly all actives have a fitted effect of over 55% in size
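Luminescent ATP content (CellTiter-Glo) served as the growth readout. Knockout chicken DT40 cells expressing human TDP1 were exposed to compounds without camptothecin for a minimum 48 hr at 37 °C.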
HepG2 tox: kills HepG2 cells in TGF-b inhibitor counter-screen; HepG2 CAGA-GFP viability, ATP luminescence, 18 h; Potency, µM (doses to about 46.1 µM), without a hit: top-dose activity change, negative = cytotoxicity, usual class: cytotoxic; 410,000 tested, 0.76% active
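CellTiter-Glo luminescence gave cytotoxicity after 18 hours at 37 degrees C. The cells were HepG2 CAGA-GFP in 1% FBS DMEM, stimulated with 500 pg/mL TGF-beta after compound addition. %Activity was normalised to no-cell wells (complete cell-killing) and DMSO (no toxicity), and curves were fitted and classified.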
HT1080NT lethal: kills 2HG-producing HT-1080-NT fibrosarcoma cells. HT-1080-NT fibrosarcoma viability, CellTiter-Glo ATP luminescence, 48 h. Potency, µM (top dose mostly 46.1 µM), for inactives: at the highest dose activity, negative = less viability, actives largely listed as cytotoxic. 360,000 tested, 1.6% active. AID 686970;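 note: NT is the 2HG producing partner of a matched IDH1 knockdown line; 0% = DMSO-treated cells and -100% = media-only wells without cells; nearly all actives have a fitted effect of over 55% in size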
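Toxicity toward the 2HG-producing NT line was scored as %Activity, normalised to DMSO and no-cell wells, from CellTiter-Glo luminescence after 48 hours' treatment.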
TGFb SMAD3 inh: inhibitors of TGF-b signaling. 410,000 tested, 1.2% active. Potency, µM (doses to about 46.1 µM), for the others: at the top dose activity, negative = inhibition, actives largely listed as inhibitors. HepG2 CAGA-GFP TGF-b/SMAD3 reporter, GFP fluorescence, 18 h; TGF-beta stimulated, 500 pg/mL final; note: % is set by controls: 0 for no effect and ±100 for the full control effect; nearly all actives have a fitted effect of over 65% in size
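GFP signal (ex488/em500-530) from TGF-beta-stimulated HEPG2 CAGA-GFP cells, 500 pg/mL final, 18 h at 37 degrees C in DMEM plus 1% FBS, normalized to unstimulated and DMSO-stimulated controls.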
HT1080 IDH1KD tx: kills HT-1080 cells with IDH1 knockdown; HT-1080 IDH1 knockdown viability, ATP luminescence, 48 h; 360,000 tested, 2% active; AID 686971; Potency, µM (titrated, usually from 46.1 µM), inactives show top-dose activity, negative = toxicity, usual class: cytotoxic;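 note: 0% = DMSO wells and -100% = cell-free medium wells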
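HT-1080-IDH1KD cells (IDH1 knocked down), 750/well in RPMI with 5% FBS, treated with compound 48 h at 37 degrees C. Viability by CellTiter-Glo luminescence, normalised to DMSO and no-cell wells; concentration-response curves classed.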
DT40 TDP1 CPT: DT40-hTDP1 cell growth loss with CPT; chicken DT40 Tdp1-/-;hTDP1 cells + 20 nM CPT, ATP luminescence, 48 h; Potency, µM (titrated, usually from 46.2 µM), for the others: at the highest dose activity change, negative = growth inhibition, most hits filed as inhibitors; 420,000 tested, 12% active; note: % is set by controls: 0 for no effect and ±100 for the full control effect; nearly all actives have a fitted effect of over 55% in size
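Chicken DT40 Tdp1-/- cells stably complemented with human TDP1 were seeded at 400 cells/well in medium containing 20 nM camptothecin, exposed to pin-transferred compounds, and grown at 37 °C for at least 48 hr. Viability was read as ATP luminescence.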
An asterisk follows results filed as active; ? = inconclusive; . = no result shown; [ ] = another dose, or the depositor's remark. An excerpt weighted towards active compounds, which were near 17% of everything screened. Calls come from the whole dose curve; as a rule, active = well fitted curve in the direction sought with a large enough effect; inconclusive = small, poorly fitted or top-dose-only effect, or another doubt; inactive = no such curve, though single readings can be large; an effect the other way counts as inactive or inconclusive. Potency is the fitted concentration of half-maximal effect.

SMILES | TDP1 cell noCPT | HepG2 tox | HT1080NT lethal | TGFb SMAD3 inh | HT1080 IDH1KD tx | DT40 TDP1 CPT
NC(N)=Nc1nc2cc([N+](=O)[O-])ccc2o1 | 10µM* | 9% | 9% | 15% | -5% | 10µM*
N#Cc1ccccc1C[C@H](N)C(=O)NC[C@H]1O[C@@H](n2cnc3c(N)ncnc32)[C@H](O)[C@@H]1O | -5% | 1% | 7% | -11% | 7% | -15%
Cc1ccc(C(=O)/C=C/c2ccc(-c3ccccc3[N+](=O)[O-])o2)cc1 | 18µM* | -32% | ? | -17% | -1%[9.24 µM] | ?
CC1Cc2ccccc2N1S(=O)(=O)c1cccc(C(=O)Nc2cccnc2)c1 (configuration not stated) | ? | -2% | ? | -17% | ? | ?
Cc1c(CNC(=O)c2nn3c(c2Cl)NC(c2ccccc2)CC3C(F)(F)F)cnn1C (configuration not stated) | ? | -25% | -6% | -2% | 6% | ?
CC(C)c1ccc(C(=O)Nc2ccc(S(=O)(=O)NC3=NCCCCC3)cc2)cc1 | 23µM* | -21% | -29% | 2% | ? | 16µM*
Cc1ccc(S(=O)(=O)N2CCN(C(=O)Cn3nc(C)c([N+](=O)[O-])c3C)CC2)cc1 | -7% | 2% | -5% | -8% | 0% | -1%
Cc1cc(C(=O)NC2CCCN(Cc3ccc(Cl)cc3)C2)c(C)o1 (configuration not stated) | ? | -21% | -2% | 2% | 2% | ?
CC(=O)c1cccc(NC(=O)C2(C)Cc3c(-c4cccc(C(N)=O)c4)ccnc3O2)c1 (configuration not stated) | ? | -5% | ? | -2% | ? | ?
O=C(CN1CCN(S(=O)(=O)c2ccccc2)CC1)Nc1ccc(Cl)c([N+](=O)[O-])c1 | 23µM* | -22% | -6% | -4% | -14% | 21µM*
COc1cc(/C=N/Nc2ccc(F)cc2F)cc(OC)c1O | 5.8µM* | -28% | -17% | ? | ? | 2.3µM*
CCc1ccc(NC(=O)c2cc(S(=O)(=O)N3CCCC3)c[nH]2)cc1 | 23µM* | -17% | -5% | -22% | -12% | ?
COc1ccc(Cl)cc1NC(=O)NCCc1c(C)nn(C)c1C | 16µM* | -4% | . | -18% | . | ?
Cc1ccc(OCCNC(=O)CCc2ccccc2)cc1C | -24% | 9% | -6% | 0% | -2% | 19%
Cc1c(CNC(C)CCc2ccccc2)c(C(=O)O)c(C)n1Cc1ccc(F)cc1 (configuration not stated) | -22% | -4% | . | 1% | . | -20%
COc1ccccc1Cc1c(-c2ccc(OC)c(OC)c2)nc2ccc(Br)cn12 | 5.8µM* | -2% | ? | ? | 18µM* | 18µM*
Cn1ncc(Cl)c1C(=O)NC(=S)Nc1sc2c(c1C#N)CCCCC2 | ? | -43% | 17% | -1% | 2% | 21µM*
CCOC(=O)c1cnc2c(ccc3ccccc32)c1Nc1ccccc1OCC | -3% | -21% | . | -18% | . | 8%
Cc1ccc(Cn2c(C(C)Nc3nc(-c4ccc(F)cc4)cs3)nc3cc(C(F)(F)F)ccc32)cc1 (configuration not stated) | ? | -36% | -3% | -4% | -5% | 21µM*
COc1cccc(CN2CCC2(C)C(=O)Nc2cccc3cccnc23)c1OC (configuration not stated) | 18µM* | -57% | ? | 11µM* | ? | 16µM*
C[C@H](NC(=O)C[C@@H]1C=C[C@@H](NC(=O)CN2CCOCC2)[C@@H](CO)O1)c1ccccc1 | 1% | . | 19% | . | 13% | -5%
COc1ccc2c(CNCCc3ccccc3)c(C(=O)O)n(Cc3cccc(F)c3)c2c1 | 18µM* | -31% | . | ? | . | ?
Cc1ccc2oc(=O)c3cc(C(=O)NCCCN4CCc5ccccc5C4)sc3c2c1 | ? | -19% | 0% | 1% | -3% | 18µM*
CC(=O)Nc1cc2c(cc1NC(=O)Cn1nnc(-c3ccc(C)o3)n1)OCCO2 | -4% | -22% | 16% | 0% | 22% | 15%
Cc1ccc(Cc2cnc(NC(=O)C3Cc4ccc(C)cc4C(=O)O3)s2)cc1 (configuration not stated) | . | -16% | . | 20% | . | .
SMILES | TDP1 cell noCPT | HepG2 tox | HT1080NT lethal | TGFb SMAD3 inh | HT1080 IDH1KD tx | DT40 TDP1 CPT
CCOC(=O)c1c(NC(=O)COc2cccc(C)c2C)sc2c1CCC(CC)C2 (configuration not stated) | -15% | 4% | . | -25% | . | 8%
COc1ccc(-c2nnc(CSc3nc4ccccc4c(=O)n3CC3CCCO3)o2)cc1OC (configuration not stated) | 23µM* | -5% | 17% | 0% | 14% | ?
COc1ccc(N=C2SC(C(N)=O)CC(=O)N2CCc2ccc(OC)c(OC)c2)cc1 (configuration not stated) | -13% | -1% | -6% | ? | -5% | -28%
CCOc1ccc(N2C(=O)CC(Sc3n[nH]c(-c4ccccc4)n3)C2=O)cc1 (configuration not stated) | 7.3µM* | -1% | 1% | -10% | 1% | 7.3µM*
CC1C/C(=N/NC(=O)c2ccc(CSc3nc4ccccc4[nH]3)cc2)CC(C)(C)C1 (configuration not stated) | -27% | -1% | -5% | 0% | -10% | -26%
CCCCC(CCc1ccccn1)C(=O)c1ccccc1 (configuration not stated) | ? | -1% | 6% | 0% | -2% | 23µM*
COc1ccccc1NS(=O)(=O)c1cc(NC(=O)c2cc(F)c(F)c(F)c2F)ccc1N1CCOCC1 | 16µM* | 2% | -11% | 23% | -18% | ?
C=CCNC(=O)c1c(N)n(-c2cccc(S(N)(=O)=O)c2)c2nc3ccccc3nc12 | 12µM* | -8% | ? | ? | ? | 15µM*
